An excerpt weighted towards active compounds, which were near 7.3% of everything screened.
Luc counter – Counterscreen for Luciferase (Kinase-Glo TM) Inhibition; actives 0.28% (n = 200,000); Luciferin 4-monooxygenase (Photuris pensylvanica), Q27757; AID 1379, 2008; Kinase-Glo luciferase, ATP luminescence, 8 min; Potency, µM (highest dose often 38.3 µM), actives largely listed as inhibitors; also: nearly all actives have a fitted effect of over 60% in size
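Compounds were added to a substrate mix at pH 7.2 (50 mM imidazole, 10 uM ATP, within the enzyme's linear range), followed by Kinase-Glo detection reagent; luminescence was measured after 8 minutes at ambient temperature.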
Rab9 promoter act – qHTS Assay for Rab9 Promoter Activators; Huh7 Rab9 promoter-luciferase reporter, luminescence, 24 h; Potency, µM (highest dose often 9.22 µM), actives largely listed as activators; actives 2.8% (n = 320,000); also: nearly all actives have a fitted effect of over 60% in size
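Cell-based reporter: Huh7 stable for Rab9 promoter-driven luciferase, plated in reduced-serum medium with 10% FBS at 1500 cells/well, compound-treated 24 h at 37 °C, luminescence read after 10 min reagent.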
SMN2 splice enh – qHTS Assay for Enhancers of SMN2 Splice Variant Expression; HEK293 SMN2-luciferase splicing reporter, luminescence, 30-36 h; Potency, µM (series often up to 46.1 µM), actives largely listed as activators; actives 2.8% (n = 210,000); AID 1458, 2008; also: nearly all actives have a fitted effect of over 55% in size
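HEK293 cells carry an SMN2 […]–luciferase reporter in which exon 7 inclusion puts luciferase in frame. Cells were plated 10-12 h before compound addition, then incubated 30-36 h at 37C. ONE-Glo luminescence was read; sodium butyrate at 4.5 mM final served as control.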
FLuc modulator – qHTS profiling assay for firefly luciferase inhibitor/activator using purifed enzyme and Km concentrations of substrates (counterscreen for miR-21 project); Luciferin 4-monooxygenase (Photinus pyralis), P08659; purified FLuc, Km substrates, luminescence inhibition; Potency, µM (highest dose often 57.5 µM), most hits filed as inhibitors; actives 6.9% (n = 360,000); AID 588342, 2011; also: nearly all actives have a fitted effect of over 55% in size
Target sequence (P08659 whole entry, looked up): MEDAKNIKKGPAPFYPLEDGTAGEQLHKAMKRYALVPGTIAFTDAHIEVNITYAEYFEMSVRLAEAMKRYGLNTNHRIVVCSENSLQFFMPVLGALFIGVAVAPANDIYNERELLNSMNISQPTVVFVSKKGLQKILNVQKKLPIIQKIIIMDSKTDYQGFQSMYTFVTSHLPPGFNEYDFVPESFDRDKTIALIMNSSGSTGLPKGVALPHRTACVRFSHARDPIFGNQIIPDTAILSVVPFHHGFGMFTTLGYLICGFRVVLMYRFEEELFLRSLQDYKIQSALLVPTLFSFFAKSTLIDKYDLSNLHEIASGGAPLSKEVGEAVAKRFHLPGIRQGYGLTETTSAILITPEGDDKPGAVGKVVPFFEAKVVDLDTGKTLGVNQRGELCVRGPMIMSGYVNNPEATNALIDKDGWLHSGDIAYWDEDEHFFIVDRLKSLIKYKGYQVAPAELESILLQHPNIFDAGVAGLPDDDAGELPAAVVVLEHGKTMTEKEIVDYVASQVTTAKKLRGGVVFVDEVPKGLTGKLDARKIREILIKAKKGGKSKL
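Purified P. pyralis luciferase (10nM final) with 10uM D-luciferin and 10uM ATP (Km levels) in 50mM Tris acetate pH 7.5, 10mM Mg acetate, 0.01% Tween-20, 0.05% BSA; qHTS 6-point titration, ~60 µM downward; luminescence read.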
NPC1 promoter act – qHTS Assay for NPC1 Promoter Activators; Huh7 NPC1 promoter luciferase reporter, 24 h; Potency, µM (top dose mostly 9.22 µM), usual class: activators; actives 2.4% (n = 320,000); AID 485313, 2010; also: nearly all actives have a fitted effect of over 60% in size
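Compounds in DMSO were transferred onto Huh7 NPC1-luciferase reporter cells pre-incubated 2 h; after 24 h at 37 °C, Amplite reagent was dispensed and luminescence recorded 10 min later.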
A number is an active result; 0 = inactive; ? = inconclusive; - = no result given; [ ] = another dose, or the depositor's remark. Calls follow the shape of the dose curve; as a rule, active = well fitted curve in the direction sought with a large enough effect; inconclusive = small, poorly fitted or top-dose-only effect, or another doubt; inactive = no such curve, though single readings can be large; an effect the other way counts as inactive or inconclusive.

SMILES	Luc counter	Rab9 promoter act	SMN2 splice enh	FLuc modulator	NPC1 promoter act
Cc1c(/C=C/C(=O)c2ccc(Cl)s2)cnn1C	0	?	0	1.5µM	?
CC1=Nc2cc(C(=O)NCCc3ccccc3)ccc2Sc2c(C)ccc(C)c21	-	-	0	0	-
Oc1ccc(-c2[nH]nc(-c3ccccc3)c2-c2nc3ccccc3[nH]2)cc1	0	0	0	0	0
CC1(C)Cc2nc3sc4c(SCC(=O)NCc5ccccc5)ncnc4c3cc2CO1	0	0	?	2.7µM	0
CCN1CCN(c2ncc3c(n2)CCN(CC(C)C)C3)CC1	-	-	-	0	-
COc1cccc(C(=O)/C=C/Nc2ccc(S(=O)(=O)Nc3ncccn3)cc2)c1	0	0	0	?	0
CCCCC/C=C\C/C=C\C[C@H](O)/C=C/C=C\CCCC(=O)O	0	-	0	-	-
COc1ccc2c(=O)c(OC)c(-c3ccccc3)oc2c1	0	-	0	-	-
Cc1cc(N/N=C/c2ccncc2)nc2ccccc12	0	2.8µM	14µM	11µM	?
COc1cc(SC)ccc1C(=O)Nc1nccs1	0	0.562µM	-	0.601µM	0.891µM
COC(=O)c1cc2sccc2n1Cc1ccc(F)cc1Cl	-	-	0	0	-
CC(C)(C)NC(=O)NC(=O)COc1ccc(Br)cc1Br	0	0.63µM	6.3µM	0.67µM	1.3µM
COc1ccc(Nc2nc(N)nc(SCc3nnc(C)s3)n2)cc1	0	?	?	24µM	0
CCN(CC)CCN1C(=O)c2ccccc2NC1c1ccc(N(C)C)cc1 (stereo not drawn)	0	0	0	24µM	0
Cc1cc(C(=O)COC(=O)c2ccc[nH]c2=O)c(C)n1C1CC1	0	3.5µM	?	4.8µM	?
O=C(Nc1ccc(Br)cc1F)c1ncoc1-c1ccco1	-	-	-	0	-
CC12CCC(C/C1=N\N=C1\NC(=O)/C(=C\c3ccc(Cl)cc3)S1)C2(C)C (stereo not drawn)	0	0	0	6.01µM	0
O=C(NN1C(=O)/C(=C/C=C/c2ccco2)SC1=S)c1ccncc1	-	0	-	21.3µM	0
Clc1ccc(-c2nc3sccn3c2/C=N/OCc2ccc(Cl)c(Cl)c2)cc1	-	-	0	-	-
CSCc1ccc(C(=O)N2CCCC(Nc3ccc4c(c3)OCCO4)C2)o1 (stereo not drawn)	-	0	-	?	0
CC(C)(C)NC(=O)[C@@H]1C[C@H]2CCCC[C@@H]2CN1C[C@H](O)[C@H](Cc1ccccc1)NC(=O)[C@@H](CC(N)=O)NC(=O)c1ccc2ccccc2n1	0	-	0	-	-
Cc1ccc(-c2nnc(Nc3ccc(C(=O)N(C)C)cc3)c3ccccc23)cc1S(=O)(=O)NC(C)(C)CO	-	0	-	21µM	0
O=C(/C=C/N1CCOCC1)c1cc2ccccc2o1	0	4µM	11µM	9.5µM	3.5µM
COc1cccc(-c2nc(S(=O)(=O)c3ccc(C)cc3)c(N3CCCCC3)o2)c1	-	-	0	0	-
COc1ccc(NC(=O)C2(c3ccc(NC(=O)c4ccc(C)cc4)cc3)CCCC2)cc1	0	0	0	0	0
SMILES	Luc counter	Rab9 promoter act	SMN2 splice enh	FLuc modulator	NPC1 promoter act
CCCN(CCC)C(=O)Cn1c(=O)n(-c2ccc(CC)cc2)c(=O)c2c3c(sc21)CCC3	-	-	0	0	-
CCc1ccc(OCc2nnc(SCC(=O)NC3CCCCC3)o2)cc1	-	0	-	10.7µM	0
COc1ccc(NC(=O)c2ccc3snnc3c2)cc1	0	2.82µM	12.6µM	9.53µM	?
COc1ccc(C2Nc3ccccc3C(=O)N2c2ccccc2)cc1Cn1cc([N+](=O)[O-])cn1 (stereo not drawn)	0	0	0	0	0
Cc1cc([N+](=O)[O-])ccc1NC(c1nnc(-c2ccccc2)o1)c1ccccc1F (stereo not drawn)	-	-	-	0	-
Cc1ccc(N2CCN(S(=O)(=O)c3nnc(NC(=O)c4ccc(C(C)C)cc4)s3)CC2)cc1	-	-	-	0	-
Cc1cc(NC(=O)C(C)Oc2ccc(Cl)cc2Cl)no1 (stereo not drawn)	-	0	-	24µM	0
O=C(NC1CC(=O)N(c2ccc(F)cc2)C1)C(c1ccccc1)c1ccccc1 (stereo not drawn)	-	-	-	0	-
Cc1ccc(Nc2ncnc3sc(C)c(C)c23)cc1C	0	0	?	?	0
Cc1ccc(-n2nc(C)c3c(C(=O)NCCc4ccccc4)cc(C)nc32)cc1	-	-	-	0	-
CC(=O)c1ccc(NC(=O)CSc2nnc(NC(=O)NC3CCCCC3)s2)cc1	-	-	-	0.48µM	-
Clc1ccc(SCc2cc(-c3ccccc3)no2)cc1	0	0	0	?	0
Cc1cccn2cc(CNc3ccccc3)nc12	0	?	22µM	?	?
O=C(/C=C/c1ccc(Cl)cc1Cl)c1ccc[nH]1	0	0	0	2.7µM	0
COC(=O)c1cc2sc(Cl)cc2n1Cc1nc(-c2ccccc2F)oc1C	-	-	0	0	-
O=C(COc1ccc(Br)cc1Br)NC(=S)N1CCCc2ccccc21	0	0	0	17µM	0
COc1cc(/C=C2\SC(=Nc3ccc(F)cc3)N(c3ccc(F)cc3)C2=O)ccc1OCC(=O)O	0	0	0	?	0
COc1ccc(CC(=O)N2CCc3ccccc3C2)cc1	-	0	-	?	0
CC(C)(C)NC(=O)NC(=O)COc1ccccc1C#N	?	1.6µM	?	8.5µM	4µM
Cc1ccc2c(Cl)c(C(=O)Nc3cccnc3)sc2c1	0	4µM	?	1.9µM	2.8µM
COc1cccc(NC(=O)c2ncc(Cl)c(Cl)c2Cl)c1	?	0	0	5.36µM	0
CC(=O)c1cccc(OCc2cc(C(=O)NC3CCN(Cc4ccccc4)CC3)no2)c1	-	0	-	0	0
COc1ccc(-c2cn3ccc4ccccc4c3n2)cc1	0	?	3.2µM	0.95µM	?
CCc1ccc(S(=O)(=O)c2cn(CC(=O)Nc3ccc(C)cc3)c3ccccc3c2=O)cc1	-	-	0	0	-
CSCC[C@@H](C(=O)Nc1cccc(F)c1)N1Cc2ccccc2C1=O	-	-	0	0	-
SMILES	Luc counter	Rab9 promoter act	SMN2 splice enh	FLuc modulator	NPC1 promoter act
Cc1ccc(NC(=O)c2ccc(CSc3nnc(-c4ccncc4)n3C)cc2)cc1	0	0	0	1.9µM	0
CC1(C)CC(=O)c2cnc(NC3CC3)nc2C1	0	0	0	0	0
O=C(O)c1ccc(C(=O)c2ccccc2)c(C(=O)O)c1	0[7.66 µM]	-	0[9.22 µM]	-	-
COC(=O)[C@@H]1C[C@H]1[C@@H](NC(C)=O)c1ccccc1	0	-	0	-	-
CC(=O)OC1CC(C)OC(C)O1 (stereo not drawn)	-	-	0	-	-
CC(=O)Nc1ccccc1-c1nc2ccccc2n(CC(=O)c2ccc(C)c(C)c2)c1=O	-	-	-	0	-
Cc1cc(C)c2c(-n3cccc3)c(C(=O)NCCc3ccccc3)sc2n1	-	-	-	0	-

Screening results from PubChem BioAssay.
